Rows were chosen to be rich in hits. Some 4% of all compounds tested hit in one or more screens of this group.
GDH-TPI counter-1: GDH-TPI coupled enzyme inhibition counter-screen; GDH-TPI coupled enzyme counterscreen, NADH absorbance; inhibition, % at 4.8 µM; actives 1.2% (n = 360,000); in the data active = inhibition above about 30%
UGM FP inh: inhibitors of M. tuberculosis UDP-galactopyranose mutase; P9WIQ1; purified UGM, fluorescence polarization probe displacement; inhibition, % at 10 µM; actives 0.06% (n = 320,000); in the data active = inhibition above about 10%, passing the limit was not always enough
Mtb bLac sens: beta-lactam sensitization of Mtb H37Rv. inhibition, % at 25 µM. actives 0.27% (n = 330,000). M. tuberculosis H37Rv growth with meropenem, percent inhibition; call rule not given here;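 note: growth measured after seven days incubation then overnight dye step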
FBA Mtb inh: inhibitors of M. tuberculosis fructose-bisphosphate aldolase. P9WQA3. purified M. tuberculosis FBA, fluorescence read-out. inhibition, % at 1 µM. actives 2.3% (n = 360,000)
Rv3671c inh: inhibitors of M. tuberculosis serine protease Rv3671c; P9WHR9; inhibition, % at 5.96 µM; actives 0.048% (n = 320,000); in the data active = inhibition above about 38%;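 note: extracellular domain of Rv3671c used as enzyme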
Target sequence (P9WHR9 whole entry, looked up, the tested form may be a part): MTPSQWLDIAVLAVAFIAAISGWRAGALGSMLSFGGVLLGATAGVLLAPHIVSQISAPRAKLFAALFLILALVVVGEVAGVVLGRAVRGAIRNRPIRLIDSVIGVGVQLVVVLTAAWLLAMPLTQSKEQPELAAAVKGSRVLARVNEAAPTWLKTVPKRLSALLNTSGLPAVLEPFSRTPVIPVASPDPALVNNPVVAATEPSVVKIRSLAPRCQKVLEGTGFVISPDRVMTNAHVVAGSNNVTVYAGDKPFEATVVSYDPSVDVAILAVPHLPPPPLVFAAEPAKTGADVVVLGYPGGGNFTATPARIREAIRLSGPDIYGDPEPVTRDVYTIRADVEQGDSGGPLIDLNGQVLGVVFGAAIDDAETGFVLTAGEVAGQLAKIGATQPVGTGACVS
RecA splice inh: Mtb RecA intein splicing inhibition; P9WHJ3; cell-free RecA intein splicing, fluorescence; inhibition, % (test concentration not listed); actives 0.75% (n = 290,000); in the data active = inhibition above about 30%
Mtb FBA confirm: Mtb FBA inhibition, confirmed; shares compounds with FBA Mtb inh; purified M. tuberculosis FBA, fluorescence read-out; actives 78% (n = 5,600); AID 651616; inhibition, % at 1 µM
GDH-TPI counter-2: GDH-TPI inhibition counter-screen for FBA inhibitors | inhibition, % at 1 µM | shares compounds with FBA Mtb inh | actives 81% (n = 5,600) | GDH-TPI coupled enzyme counterscreen, fluorescence; in the data active = inhibition above about 10%
Large screens that a line does not name were inactive (follow-up assays come after a bar, where shown). Cut-off read from the data, not from the text of the source, unless noted: active = inhibition above about 27%; inactive = the rest.

Cc1ccc(S(=O)(=O)NCc2ccccc2)cc1C(=O)NCC(=O)Nc1c(C)cccc1C	none (no result: UGM FP inh, Mtb bLac sens, Rv3671c inh, RecA splice inh)
COCCOC(=O)C1=C(C)NC2=C(C(=O)CC(C)(C)C2)C1c1cccnc1 (configuration not stated)	FBA Mtb inh 38.7 | Mtb FBA confirm active | GDH-TPI counter-2 active
CCOc1c2ccc(C(=O)NCc3cc(C(F)(F)F)cc(C(F)(F)F)c3)cc2nn1C	FBA Mtb inh 57.3 | Mtb FBA confirm 60.4 | GDH-TPI counter-2 43.9
O=c1nc2cccc3c2=c(/c1=C(\O)c1ccccc1)c1ccccc1c3=O	FBA Mtb inh 29 | Mtb FBA confirm inactive | GDH-TPI counter-2 inactive
O=c1[nH]c(=O)c2cc3ccccc3nc2[nH]1	FBA Mtb inh 75 (no result: UGM FP inh, Mtb bLac sens, Rv3671c inh, RecA splice inh) | Mtb FBA confirm 47 | GDH-TPI counter-2 45
CCOc1ccccc1NC(=O)CCC(=O)Nc1ccc2nc(N3CCN(C)CC3)cc(C)c2c1	FBA Mtb inh 31 | Mtb FBA confirm 130 | GDH-TPI counter-2 122
O=C(COC(=O)c1ccccc1NCCO)Nc1cccc(S(=O)(=O)NC2=NCCCCC2)c1	FBA Mtb inh 53.2 | Mtb FBA confirm inactive | GDH-TPI counter-2 inactive
Cc1ccc(-c2nc3ncccc3o2)cc1NC(=O)Cc1ccc(Cl)cc1	none
Cc1ccc(S(=O)(=O)c2c(N)n(Cc3ccco3)c3nc4ccccc4nc23)cc1	GDH-TPI counter-1 31, FBA Mtb inh 82 | Mtb FBA confirm 39 | GDH-TPI counter-2 30
COc1ccc(C2c3c(ncn(Cc4ccco4)c3=N)Oc3ccc4ccccc4c32)cc1 (configuration not stated)	none
CC1(C)Cc2c(cnn2-c2cccc(F)c2)C(NC(=O)CN2CCCC2=O)C1 (configuration not stated)	none
COc1ccc(-c2nc(CCl)cs2)cc1OC	FBA Mtb inh 72 | Mtb FBA confirm 91 | GDH-TPI counter-2 81
COc1cccc2cc(C(=O)NCC3CCCO3)c(=O)oc12 (configuration not stated)	none
CCc1c(C)c(C#N)c2nc3ccccc3n2c1Cl	none (no result: GDH-TPI counter-1, UGM FP inh, Mtb bLac sens, FBA Mtb inh, Rv3671c inh)
CCc1cc(=O)oc2c(C)c(OC(C)C(=O)N3CCC[C@@H]3C(=O)O)ccc12 (some centres not stated)	FBA Mtb inh 42.0 (no result: RecA splice inh) | Mtb FBA confirm 53.7 | GDH-TPI counter-2 61.5
COc1ccc(-c2ccc(-c3nc4ccc(C)cn4c3NC3CCCCC3)cc2OC)cc1	FBA Mtb inh 54.0 | Mtb FBA confirm active | GDH-TPI counter-2 184.7
COc1ccc(N(C(=O)c2cnccn2)C(C(=O)NC2CCCCC2)c2ccc(Cl)cc2)cc1 (configuration not stated)	none
CN1CCN(c2ccc(-c3ccnn3C(=O)Nc3cccc(C(F)(F)F)c3)cc2)CC1	none
Cc1cccc(-n2c(SCC(=O)NCC3CCCO3)nc3ccccc3c2=O)c1C (configuration not stated)	none (no result: RecA splice inh)
CCn1c(C(C)NC(=O)c2ccc(Cl)cc2)n[nH]c1=S (configuration not stated)	FBA Mtb inh 40 | Mtb FBA confirm 107 | GDH-TPI counter-2 86
CCCCN1C2CCCC1CC(NC(=O)c1cccc(Cl)c1)C2 (configuration not stated)	none
Cn1c(=O)c2c([nH]c(=O)n2C)n(Cc2ccccc2)c1=O	none
CC(=O)Nc1nnc(-c2ccccn2)o1	FBA Mtb inh 31 | Mtb FBA confirm active | GDH-TPI counter-2 153
O=S1(=O)CC(c2ccccc2)=NN=C(c2ccccc2)C1	none (no result: UGM FP inh, Mtb bLac sens, Rv3671c inh, RecA splice inh)
COc1cccc2c1C(=O)c1c(O)c3c(c(O)c1C2=O)C[C@@](O)(C(C)=O)C[C@@H]3O[C@H]1C[C@H](N)[C@H](O)[C@H](C)O1	none (no result: UGM FP inh, Mtb bLac sens, Rv3671c inh, RecA splice inh)
Cc1nn(CCC(=O)O)c2nc(-c3cccnc3)cc(C(F)(F)F)c12	none
COc1ccc(NC(=O)CS(=O)CC(=O)Nc2ccc(-n3cnnn3)c(C)c2)cc1 (configuration not stated)	none
C/C(=N\Nc1ccc(S(N)(=O)=O)cc1[N+](=O)[O-])c1ccccc1O	none
Cc1ccc2oc(-c3ccc(NC(=O)CC(C)C)cc3)nc2c1	FBA Mtb inh 29.6 | Mtb FBA confirm 38.6 | GDH-TPI counter-2 35.8
COc1ccc2oc(C(=O)OCC(=O)N3CC(C)CC(C)C3)c(C)c2c1 (configuration not stated)	FBA Mtb inh 30.7 | Mtb FBA confirm 57.1 | GDH-TPI counter-2 51.0
COc1cc(OC)cc(-c2c(-c3cccs3)c3cc(-c4cccc5[nH]ccc45)ccc3n2C)c1	FBA Mtb inh 47 (no result: RecA splice inh) | Mtb FBA confirm 112 | GDH-TPI counter-2 79
O=C1c2ccccc2NC(c2ccccc2)N1Cc1ccccc1 (configuration not stated)	FBA Mtb inh 63.1 | Mtb FBA confirm 38.5 | GDH-TPI counter-2 15.1
Fc1ccc(-c2nc(-c3cccs3)[nH]c2-c2ccc(F)cc2)cc1	FBA Mtb inh 50 | Mtb FBA confirm active | GDH-TPI counter-2 active
O=C(c1ccco1)N1N=C(c2cccs2)CC1c1ccc(F)cc1 (configuration not stated)	none
CCCCn1c(=O)[nH]c(=O)c2c1nc(-c1ccccn1)n2CC	FBA Mtb inh 52.6 (no result: RecA splice inh) | Mtb FBA confirm 32.6 | GDH-TPI counter-2 32.9
COc1cc(/C=N/NC(N)=O)cc(Br)c1OCc1ccccc1C	none
C[C@@H]1CN([C@H](C)CO)C(=O)CCCn2nncc2CO[C@@H]1CN(C)C(=O)Nc1ccc2c(c1)OCO2	none (no result: UGM FP inh, Mtb bLac sens, Rv3671c inh, RecA splice inh)
CC(C)NC(=S)N/N=C/c1ccc(N2CCOCC2)cc1	GDH-TPI counter-1 39.7, FBA Mtb inh 37.5 | Mtb FBA confirm 120.0 | GDH-TPI counter-2 88.7
CCN(CC)c1ccc(-c2nn3c(-c4ccccc4OC)nnc3s2)cc1	FBA Mtb inh 30.8 | Mtb FBA confirm 51.9 | GDH-TPI counter-2 31.1
C=CCN1C(=O)NC(=O)/C(=C/c2c(CCN(C)C(=O)c3ccccc3)cc3c(c2OC)OCO3)C1=O	none
Cc1c2ccccc2cc(Cc2ccccc2)[n+]1C	none
COc1ccc(CCNC(=O)Nc2ccc3c(c2)c(=O)n(C)n3Cc2ccc(Cl)cc2)cc1OC	FBA Mtb inh 88 (no result: UGM FP inh, Mtb bLac sens, Rv3671c inh, RecA splice inh) | Mtb FBA confirm 29 | GDH-TPI counter-2 28
Cc1ccc(C(=O)Nc2ccc3c(c2)C(=O)NC3=O)cc1	none
COCCN(Cc1ccc(C)cc1)C(=O)[C@H]1O[C@@H](n2cnc3c(N)ncnc32)[C@H](O)[C@@H]1O	none (no result: GDH-TPI counter-1, UGM FP inh, Mtb bLac sens, Rv3671c inh, RecA splice inh)
N=c1oc2cc(O)ccc2cc1C(=O)Nc1ccc(Br)cc1	FBA Mtb inh 73.0 | Mtb FBA confirm inactive | GDH-TPI counter-2 15.4
C(=C\c1ccc2nncn2c1)/c1ccccc1	FBA Mtb inh 50 (no result: UGM FP inh, Mtb bLac sens, Rv3671c inh, RecA splice inh) | Mtb FBA confirm inactive | GDH-TPI counter-2 inactive
Cc1ccc(C)c(CNc2ccc(S(=O)(=O)N3CCCCC3)cc2)c1	none (no result: RecA splice inh)
Cc1nccc2c1[nH]c1ccccc12	FBA Mtb inh 94 | Mtb FBA confirm inactive | GDH-TPI counter-2 inactive
Cc1cccc(NC(=O)COc2coc(CN3CCc4ccccc4C3)cc2=O)c1	none
COc1ccc(S(=O)(=O)NC(=O)C2(C)CCN2C(=O)Cc2ccccc2Cl)cc1 (configuration not stated)	none (no result: UGM FP inh, Mtb bLac sens, Rv3671c inh, RecA splice inh)
O=[N+]([O-])c1ccc(Nc2c3ccccc3nc3ccccc23)cc1	FBA Mtb inh 50.9 (no result: UGM FP inh, Mtb bLac sens, Rv3671c inh) | Mtb FBA confirm 100.6 | GDH-TPI counter-2 83.7
CC1(C)Oc2ccc3ccc(=O)oc3c2C[C@H]1O	FBA Mtb inh 88.2 | Mtb FBA confirm 148.6 | GDH-TPI counter-2 113.0
Cc1cc(C)c2nc(-c3ccccn3)cc(C(=O)Nc3cc(C)on3)c2c1	none (no result: RecA splice inh)
Cn1c(NCCO)nc2c(c1=O)C1(CCCCC1)Cc1ccccc1-2	FBA Mtb inh 70 | Mtb FBA confirm active | GDH-TPI counter-2 active

Screens from PubChem.
